The full ranking holds about 33,000 sequences; the median of “E-score (-0.5 to 0.5)” is about -0.032, and the highest 2% start at about 0.36. The sample holds the highest values, similar sequences and a random draw of the others, so the mix is not that of the screen.
biological target: T1, Sko1 (UniProt Q02100); experiment: PBM E-score (8-mer binding enrichment) (E-score (-0.5 to 0.5)); higher = stronger / more preferred TF binding; details: protein concentration: 200 nM; construct: GST-full length
T1 sequence: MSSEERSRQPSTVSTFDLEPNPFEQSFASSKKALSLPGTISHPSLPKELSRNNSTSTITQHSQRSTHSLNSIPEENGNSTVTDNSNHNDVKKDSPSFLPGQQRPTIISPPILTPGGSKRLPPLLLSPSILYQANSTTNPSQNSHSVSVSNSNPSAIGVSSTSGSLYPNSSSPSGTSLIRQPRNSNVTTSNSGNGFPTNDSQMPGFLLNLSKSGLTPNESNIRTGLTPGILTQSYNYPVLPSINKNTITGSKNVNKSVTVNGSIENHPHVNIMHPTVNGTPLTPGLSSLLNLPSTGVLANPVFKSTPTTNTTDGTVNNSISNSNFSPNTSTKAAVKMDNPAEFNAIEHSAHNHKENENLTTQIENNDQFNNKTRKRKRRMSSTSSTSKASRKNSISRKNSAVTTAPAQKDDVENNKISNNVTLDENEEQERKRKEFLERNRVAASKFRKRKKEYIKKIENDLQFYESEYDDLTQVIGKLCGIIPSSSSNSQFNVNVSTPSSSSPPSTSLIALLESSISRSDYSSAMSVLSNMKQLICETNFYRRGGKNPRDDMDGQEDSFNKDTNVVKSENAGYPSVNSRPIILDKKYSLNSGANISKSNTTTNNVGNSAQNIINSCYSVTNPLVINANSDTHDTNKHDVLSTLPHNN
Procedure, shortened: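 Full-length yeast transcription factors or their DNA-binding domains, GST-tagged and expressed with PURExpress, were applied at about 100-200 nM to universal all-10-mer Agilent arrays. These arrays had been made double-stranded by primer extension on fresh or once-stripped slides. Detection used fluorescent anti-GST, normalisation used masliner, and E-scores for ungapped eight-base words pooled with reverse complements came from the Universal PBM Analysis Suite.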

| Sequence | PBM E-score |
| --- | --- |
| GGTCGTCA | 0.38 |
| CTCAGTTA | -0.0515 |
| AACCGTAA | 0.0957 |
| GATGACCC | -0.0957 |
| ATATGACA | 0.243 |
| ACACCTAC | -0.0103 |
| CTGACCTC | -0.296 |
| ACGATAGT | 0.295 |
| AAGTGACG | 0.445 |
| ACGCCACC | 0.0629 |
| ATATGACG | 0.477 |
| ACTACGAG | 0.162 |
| AGGTAAGG | -0.0698 |
| TAGGATGA | 0.136 |
| AACCCACC | -0.0866 |
| CAGTGACG | 0.408 |
| CGCCGTGC | -0.189 |
| GGCGTTAA | -0.0249 |
| ACAATAGC | -0.0393 |
| CTCCGTAC | -0.153 |
| TCAGCCGA | -0.104 |
| CTGCGTAC | 0.149 |
| CGTCCGAC | -0.0238 |
| ATCGTAAT | 0.401 |
| CTAACGTC | 0.338 |

| Sequence | PBM E-score |
| --- | --- |
| AATTACAC | 0.0946 |
| ATGCAGGC | -0.024 |
| AAGTCACA | 0.0509 |
| TAGGGGGA | -0.251 |
| CTACATTA | 0.00265 |
| AATGATGT | 0.427 |
| AGGTAAAT | 0.131 |
| CTGACATC | 0.21 |
| ACCACGAC | 0.128 |
| TCACAAGA | -0.00762 |
| CAGGACCC | -0.221 |
| GCGCCACC | -0.291 |
| AATTACCC | 0.0055 |
| CGCTAAAA | -0.102 |
| AAGTGTAG | 0.0389 |
| TACCATCA | -0.0837 |
| AAACGTAA | 0.462 |
| CCCGTCAG | -0.214 |
| ACGGTCTG | -0.0646 |
| ATGATGTA | 0.459 |
| AGAGTTCC | -0.269 |
| AAAACGAC | 0.113 |
| CGTCAGAG | 0.429 |
| AATAATCT | 0.125 |
| GGGACGTA | 0.319 |

| Sequence | PBM E-score |
| --- | --- |
| ACTACGAA | 0.289 |
| GCACGTTA | 0.274 |
| ACGACGTA | 0.446 |
| CGCGTCAC | 0.41 |
| GTACGCGA | 0.277 |
| ATTACATC | 0.403 |
| CCGTCATA | 0.368 |
| AGCGTAAC | 0.266 |
| CCCGACGC | -0.148 |
| ACGTGGTC | 0.364 |
| AGTCATAG | -0.0111 |
| ACACGTCT | 0.292 |
| AAGAAAAG | -0.011 |
| ATCGGTGC | 0.105 |
| CCCGTAAA | -0.102 |
| CCGCAACA | 0.165 |
| AATTACAG | 0.113 |
| CTGACGTA | 0.489 |
| CTTCAGCA | -0.0157 |
| GCAGCGGA | -0.11 |
| AACGACGG | 0.0454 |
| CCGATGAA | -0.198 |
| TACGTTGA | 0.38 |
| ATTACGCC | 0.338 |
| AGAATCCC | -0.0186 |

| Sequence | PBM E-score |
| --- | --- |
| ACGTGTCG | 0.385 |
| ACCTAACT | 0.0945 |
| ATTCCCGG | -0.0536 |
| TAGGTTCA | -0.0685 |
| TAACGTAA | 0.457 |
| AACTAATT | 0.182 |
| CCGTGGTA | -0.172 |
| ACCACGGG | -0.243 |
| CCCCACGA | -0.128 |
| AGACGTGG | 0.203 |
| ATCATAAA | 0.175 |
| CACACGGA | -0.167 |
| CAACGCAG | -0.0699 |
| CAGACCAC | -0.0177 |
| ACCGTACT | 0.00383 |
| CGGTGACC | -0.172 |
| CCTACGTC | 0.427 |
| ACCTAGCG | -0.0355 |
| GACGTTGA | 0.269 |
| CCTAAGAG | -0.0999 |
| CTTTGGGC | -0.121 |
| TAACGGCA | 0.0289 |
| CAACCCAC | 0.011 |
| CACGTCTA | 0.314 |
| GATCGTAA | 0.281 |

| Sequence | PBM E-score |
| --- | --- |
| ACGCAATC | 0.411 |
| ACGCGTAG | 0.259 |
| ACGTGCAT | 0.396 |
| AACGTAGC | 0.349 |
| ACGTACAA | 0.414 |
| CTACGTAG | 0.449 |
| ACCATACT | -0.0266 |
| AATGACGC | 0.478 |
| GGACCGCC | -0.415 |
| CTATAGGA | 0.0338 |
| CGCCTGAC | 0.0438 |
| GTGTTCTA | 0.0982 |
| CTGTCGGC | -0.148 |
| ATCATACA | 0.257 |
| CCGACCAC | -0.182 |
| GAGCGAGA | -0.0193 |
| AAAACCGG | -0.128 |
| ACGTTAGA | 0.265 |
| TCTCGTAA | 0.276 |
| AGTATATA | 0.254 |
| TCAGAGAA | 0.00926 |
| CATGCCTC | 0.0373 |
| ATTTCGTC | 0.343 |
| CTTACATC | 0.202 |
| CACGTCAG | 0.462 |

| Sequence | PBM E-score |
| --- | --- |
| ATACGCAA | 0.447 |
| GACGTAAA | 0.456 |
| ACTCGTCA | 0.404 |
| GGACACTA | -0.125 |
| GGTAAAAA | 0.0275 |
| ACCCTGAT | -0.0969 |
| ATAATGAT | 0.278 |
| CACGTAAC | 0.449 |
| GGTAATAA | 0.185 |
| AACCGTTG | -0.00171 |
| GGTCATAC | 0.021 |
| CCCGCAAA | -0.0244 |
| CTCAGGAG | -0.159 |
| GATACGTA | 0.48 |
| AGCTAGTG | -0.00092 |
| CGTCATCA | 0.489 |
| GGCATTGA | -0.104 |
| AATTACGG | 0.26 |
| AACGTCCC | -0.0499 |
| ATACGTAA | 0.491 |
| CCCTCATC | -0.29 |
| CATGCCAG | -0.191 |
| ATCTGAGA | -0.0991 |
| ACCCGTAC | -0.107 |
| GCGTAGTA | 0.279 |

| Sequence | PBM E-score |
| --- | --- |
| CGTAACGA | 0.366 |
| AGTAATCA | 0.0126 |
| CGTAAGCC | 0.203 |
| AGCCGAAT | -0.104 |
| AATTACGA | 0.411 |
| CTCCCCAC | -0.00257 |
| ACCCTGAA | -0.0751 |
| ACGTGACT | 0.324 |
| CCGTAGGC | -0.293 |
| CCCGATAC | -0.0866 |
| ACCGTATA | 0.0367 |
| GAAAAGGA | -0.0667 |
| GTTACGGA | 0.0875 |
| ACCTACGT | 0.444 |
| CCCGTAGG | -0.194 |
| ACGTCCTC | 0.206 |
| AAAACAGT | 0.0855 |
| CCCTGATA | -0.149 |
| GCGTAGCC | 0.00349 |
| ACTACGTC | 0.433 |
| CCGTCAGA | -0.0558 |
| AGGTGTTG | 0.0206 |

Source: the supplement of paper PMC3334620
